ClpP mod: qHTS Assay for Activators of ClpP. ATP-dependent Clp protease proteolytic subunit (Bacillus subtilis (strain 168)), P80244. purified B. subtilis ClpP, FRET peptide cleavage, 20 min. Potency, µM (doses to about 57.5 µM), for inactives: at the top dose activity change, negative = active. 1.9% of 340,000 active. AID 651965, 2013; active means well fitted falling curve with a large enough effect; inconclusive means small, poorly fitted or top-dose-only effect; inactive means no such curve, though single readings can be large or run the other way; further: the source files actives as falling curves though it sought activators and does not explain the sign; nearly all actives have a fitted effect of over 65% in size
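Buffer: 100 mM Tris/HCl pH8, 100 mM KCl, 0.05% low protease BSA, 2.5% glycerol, 0.01% Tween-20. ClpP 10 microg/mL final; 20 min RT; delta FRET normalized to ADEP and DMSO controls.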
DT40 TDP1 no CPT: qHTS for Inhibitors of human tyrosyl-DNA phosphodiesterase 1 (TDP1): qHTS in cells in absence of CPT | DT40 Tdp1-/- hTDP1 cells, no CPT, ATP luminescence, 48 h | Potency, µM (doses to about 46.2 µM), for inactives: at the highest dose activity change, negative = growth inhibition, usual class: inhibitors | 15% of 420,000 active; further: on the % scale 0 is the no-effect control and ±100 the full control effect; nearly all actives have a fitted effect of over 55% in size
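A cellular qHTS used chicken DT40 cells lacking endogenous Tdp1 but carrying stably transfected human TDP1. Compounds were applied without camptothecin, and cell growth kinetics were judged by ATP-dependent luminescence after ≥48 hr.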
TDP1 cell CPT: growth inhibition of DT40 Tdp1-/-;hTDP1 cells with camptothecin (screen for TDP1 inhibitors) | chicken DT40 Tdp1-/-;hTDP1 cells + 20 nM CPT, ATP luminescence, 48 h | Potency, µM (top dose mostly 46.2 µM), for the others: at the highest dose activity change, negative = growth inhibition, hits mostly inhibitors | 12% of 420,000 active | AID 686979; further: on the % scale 0 is the no-effect control and ±100 the full control effect; nearly all actives have a fitted effect of over 55% in size
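Chicken DT40 Tdp1-/- cells complemented with human TDP1, 400 cells/well, exposed to compounds plus 20 nM camptothecin for at least 48 h at 37 C; viability read as ATP content by CellTiter-Glo luminescence.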
TDP1 block: TDP1 (human) enzyme inhibition. recombinant TDP1, AlphaScreen DNA substrate cleavage. Potency, µM (top dose mostly 130 µM), for the others: at the highest dose activity change, negative = inhibition, usual class: inhibitors. Q9NUW8. 0.28% of 350,000 active. AID 485290; further: on the % scale 0 is the no-effect control and ±100 the full control effect; nearly all actives have a fitted effect of over 40% in size
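Compounds were preincubated with Tdp1 (1 nM final) for 15 min at room temperature before substrate (15 nM final) started a 5 min reaction; beads (10 ug/ml final) were then added for 10 min before AlphaScreen detection.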
* marks the source's active call; other numbers are inactive results; ? = inconclusive; . = no result given; ! = not confirmed by another sample; [ ] = remark or other dose. A selection: hits, their analogues and other compounds. The true share with any hit is near 17%. Unless noted, the call rests on the fitted dose curve; in most records, active means well fitted curve in the direction sought with a large enough effect; inconclusive means small, poorly fitted or top-dose-only effect, or another doubt; inactive means no such curve, though single readings can be large; an effect the other way counts as inactive or inconclusive. Potency means the concentration at half of the fitted maximal effect.

SMILES	ClpP mod	DT40 TDP1 no CPT	TDP1 cell CPT	TDP1 block
COc1ccccc1CN1CCCC2(CCN(C(=O)Oc3ccccc3)CC2)C1	.	-18%	9%	.
C=CCBr	.	.	.	13%
O=C(C1CC(c2ccc(F)cc2)=NO1)N1CCC2(CC1)OCCO2 (configuration not stated)	-2%	-2%	0%	0%
COC1CC2C=C(C)C=CC=CC(=O)NC(c3ccccc3)CC=CCCC(O)CC(=O)C2=C1O (configuration not stated)	-2%	0.52µM*	0.46µM*	.
CC(=O)[C@@H]1CC[C@H]2[C@H]3CC[C@H]4C[C@@H](O)CC[C@]4(C)[C@@H]3C(=O)C[C@@]12C	.	.	.	9%[21 µM]
CCN[C@@H](C)Cc1ccccc1	.	3%[92.5 µM]	13%[92.5 µM]	.
C[C@@H](Cc1cccc(C(F)(F)F)c1)NCCCc1ccccc1	.	13µM*	13µM*	12%[56.1 µM]
CCCNC(=O)c1c(N)n(Cc2ccc3c(c2)OCO3)c2nc3ccccc3nc12	-28%	-9%	-4%	3%
CCOP(=O)(OCC)c1nc(-c2cccc3ccccc23)oc1N1CCOCC1	-1%	10µM*	?	1%
CCN(CC)C(=O)C(C(=O)c1cccc([N+](=O)[O-])c1)n1cc(Cl)ccc1=O (configuration not stated)	3%	?	-20%	6%
O=C(Cl)C(Cl)(Cl)Cl	.	.	.	13%
C/C(=N\N1CCCCCC1)c1c(O)n(-c2ccc(C)cc2)c(=O)[nH]c1=O	.	-25%	1%	-2%
Cc1ccc(CN2C(=O)c3ccccc3Sc3ccc(C(=O)N4CCC5(CC4)OCCO5)cc32)cc1	-1%	23µM*	?	10%
COc1cc([C@@H]2c3cc4c(c(O)c3C[C@H]3COC(=O)[C@@H]32)OCO4)cc(OC)c1OC	0%	0.13µM*	0.16µM*	-7%
CN(C(=O)Cc1ccc(Cl)c(Cl)c1)C(CN1CCCC1)c1cccc(N=C=S)c1 (configuration not stated)	.	3.3µM*	5.2µM*	16%
CC(C)COC(=O)N1Cc2ccccc2-n2nncc2C1	-3%	-23%	-3%	.
COc1ccc(-c2csc(NC(=O)COC(=O)Cc3ccccc3)n2)cc1OC	.	.	.	0%
O=C(CN1CCCC1)c1ccccc1	-4%	?	?	.
Cc1ccccc1-n1nc(C)c2c1NC(=O)CSC2c1ccc(Cl)cc1 (configuration not stated)	-1%	?	?	6%
CCCCc1nc2ccccc2c(=O)n1-c1ccccc1[N+](=O)[O-]	0%	15µM*	?	4%
COc1ccc(C(CNC(=O)Cc2ccc(Cl)c(Cl)c2)N2CCCCC2)cc1 (configuration not stated)	-8%	?	?	4%
O=C1C=C2C=C[C@H]3C[C@@]2(O1)[C@H]1CCCCN31	.	.	.	10%[21 µM]
Nc1ccccc1-[n+]1c(-c2ccccc2)cc(-c2ccccc2)cc1-c1ccccc1	.	5.8µM*	6.5µM*	0%
CC(C)(O)/C=C/C(=O)C(C)(O)C1C(O)CC2(C)C3CC=C4C(C=C(O)C(=O)C4(C)C)C3(C)C(=O)CC12C (configuration not stated)	-1%	0.016µM*	0.037µM*	.
CC(Cl)(Cl)Cl	.	.	.	7%
SMILES	ClpP mod	DT40 TDP1 no CPT	TDP1 cell CPT	TDP1 block
NC(N)=N/N=C/c1ccc(N(c2ccccc2)c2ccccc2)cc1	5%	18µM*	16µM*	.
CC1CCC/C=C/C2CC(O)CC2C(O)/C=C/C(=O)O1 (configuration not stated)	1%	0.37µM*	0.29µM*	8%
Cc1nn(CCC#N)c2c1P(=S)(N1CCCC1)OC(c1ccc(F)cc1)=N2 (configuration not stated)	1%	?	29µM*	-8%
CCN(CC)Cc1nccn1-c1ccc([N+](=O)[O-])cc1C(=O)c1ccccc1Cl	.	6µM*	-83%	.
CC(C)(c1ccc(OCC2CO2)cc1)c1ccc(OCC2CO2)cc1 (configuration not stated)	.	6.5µM*	6.5µM*	-9%
CC(=O)[C@H]1CC[C@H]2[C@@H]3CC[C@H]4C[C@H](O)CC[C@]4(C)[C@H]3C(=O)C[C@]12C	1%	12µM*!	?	4%
CN(C)c1ccc(C=C2C(=O)NC(=S)NC2=O)cc1	-2%	16µM*	8.2µM*	.
Cc1cccc(-n2c(C)nc3ccccc3c2=O)c1C	-2%	21µM*	5.8µM*	5%
O=C(O)C1CN(CP(=O)(O)O)CCN1 (configuration not stated)	.	.	.	2%
COc1ccc(C=O)cc1	2%	-13%	17%	1%
COc1ccc2c(c1)c(C(=O)O)c(C)n2CC(C)C	-17%	-9%	-15%	4%
c1ccc(CN2CCC3(CCc4ccccc43)CC2)cc1	.	?	24µM*	12%
CCN(CC)C(=O)c1ccc(NC(=O)CCn2nc(-c3ccc(Cl)cc3)c3ccccc3c2=O)cc1	-3%	18µM*	?	5%
CC(=O)Nc1ccc(S(=O)(=O)N2Cc3ccccc3-n3nncc3C2)cc1	-1%	15µM*	15µM*	.
Clc1cccc(/C=N\Nc2nccs2)c1	1%	4.6µM*	15µM*	3%
CC[C@@H](CO)C1CC2NC3CC4(c5ccccc5N(C)[C@@H]24)C(O)C31 (some centres not stated)	-5%	-4%	-6%	.
Cc1ccc(/C=C2/C(=O)NC(=O)N(Cc3ccc(F)cc3)C2=O)o1	.	.	.	0%
O=c1c2ccccc2nc(-c2ccccc2)n1-c1ccccc1	1%	8.2µM*	?	.
O=c1c2ccccc2nc(N2CCCC2)n1-c1ccccc1	4%	15µM*	?	-1%
O=C1NC(=O)C2(Cc3ccccc3N3CCCC32)C(=O)N1c1ccccc1 (configuration not stated)	-10%	-11%	0%	8%
CCc1ccc(-n2c(O)c(C=NCCN(CC)CC)c(=O)[nH]c2=O)cc1	?	-27%	-17%	3%
COc1ccc(Cc2nccc3cc(OC)c(OC)cc23)cc1OC	-1%	5.8µM*	8.2µM*	8%

Assay outcomes deposited in PubChem BioAssay by National Center for Advancing Translational Sciences (NCATS).
